From PubChem BioAssay (EPA / NIEHS)
Activity calls are given as the source filed them. How the source made its calls: active means hit-call score of the fitted dose curve at least 0.9, where 1 is the maximum; inactive means score below 0.9.

Assay: ATG_VDRE_CIS: Attagene CIS-FACTORIAL HepG2 Assay for human Vitamin D Receptor Element (VDRE) (AID 2282968)
Settings: HepG2 VDRE cis-reporter transcription, actives raise or lower the signal
Protocol: ATG_CIS is a cell-based, multiplexed-readout assay that uses HepG2, a human liver cell line, with measurements taken at 24 hours after chemical dosing in a 24-well plate.ATG_VDRE_CIS is one of 52 assay component(s) measured or calculated from the ATG_CIS assay. It is designed to make measurements of mRNA induction, a form of inducible reporter, as detected with fluorescence intensity signals by Reverse transcription polymerase chain reaction (RT-PCR) and Capillary electrophoresis technology.Data from the assay component ATG_VDRE_CIS was analyzed into 1 assay endpoint. This assay endpoint, ATG_VDRE_CIS, was analyzed with bidirectional fitting relative to DMSO as the negative control and baseline of activity. Using a type of inducible reporter, measures of mRNA for gain or loss-of-signal activity can be used to understand the reporter gene at the transcription factor-level as they relate to the gene VDR. Furthermore, this assay endpoint can be referred to as a primary readout, because this assay has produced multiple assay endpoints where this one serves a reporter gene function. To generalize the intended target to other relatable targets, this assay endpoint is annotated to the nuclear receptor intended target family, where the subfamily is non-steroidal.
Human liver HepG2 cells are transiently transfected with multiple reporter transcription units (MRTUs) in 6-well plates using FuGene 6 reagent (Roche; 3 ml FuGene/1 mg DNA). The MRTU constructs are regulated by a cis-regulating element (promoter). […] A major difference between the CIS and TRANS system is that in CIS activities of endogenous TFs are measured, whereas the TRANS assay evaluates changes in activities of exogenous, chimeric NR-Gal4 proteins. […] At the end of 24 hour incubation, total RNA was isolated using TriZol reagent (Invitrogen). The isolated RNA is then reverse-transcribed using oligo(dT) primer and Mo-MLV reverse transcriptase (Invitrogen) with DNAse I (Ambion) treatment for 30 min. The one-tenth of the produced cDNA was amplified by PCR using Taq DNA polymerase (Invitrogen) and two reporter sequence-specific primers. The PCR products were fluorescently labeled by primer extension with 6-arboxyfluorescein (6-FAM) 5'-labeled reporter sequence-specific primer (2 min at 95 C, 20 s at 68 C and 10 min at 72 C) and these products were digested with 5U of HpaI (New England Biolabs) for 2h at 37 C. The fragments were purified using Qiaquick PCR columns (Qiagen), analyzed on an ABI 3130xL genetic analyzer (Applied Biosystems) with peak positions identified by using a set of X-rhodamine (ROX)-labeled MapMarker1000 molecular weight standards (BioVentures). The raw capillary electrophoresis data was processed using Attagraph software (Attagene).

outcome, inactive:
O=[N+]([O-])c1ccccc1C(F)(F)F
CCCCCCCCCCC1CO1 (stereo not given)
CC(C)CC(=O)CC(C)C
CC(C)=CCOC(=O)c1ccccc1
CCCC(=O)OC/C=C(\C)CCC=C(C)C
CCc1cc(C(N)=S)ccn1
C=C1CC[C@H]2C[C@@H]1C2(C)C
CC(=O)CCc1ccccc1
CCO[Si](CCCN)(OCC)OCC
NC(N)=Nc1nc(CSCCC(N)=NS(N)(=O)=O)cs1
Cc1cc(-n2nc3ccc(Cl)cc3n2)c(O)c(C(C)(C)C)c1
C1=CCC=C1
NC(=O)c1ccc([N+](=O)[O-])cc1Cl
CCCCCCC1CCC(=O)O1 (stereo not given)
CCCCOC(=O)COc1ccc(Cl)cc1Cl
O=C(O)/C=C\C(=O)O
Oc1cccc2ccccc12
c1ccc2c(c1)Oc1ccccc1S2
CCOC(=O)c1ccccc1
CCCCCC[C@@H](O)C/C=C\CCCCCCCC(=O)O
O=C(O)c1cc(Cl)cc(Cl)c1O
CCCCCCCCCC/C=C/C1CC(=O)OC1=O (stereo not given)
COC(OC)C(C)c1ccccc1 (stereo not given)
N#CCN(CC#N)CCN(CC#N)CC#N
Cc1cccnc1
CCCCCCC1CCCC(=O)O1 (stereo not given)
Cc1cc(C)c(S(=O)(=O)O)cc1N=Nc1cc(S(=O)(=O)O)c2ccccc2c1O
CC(=O)OC(C)(C)Cc1ccccc1
NCc1ccccc1
CC=CC(=O)O
CC/C=C\CCO
CC/C=C\CCCCCO
O=C1NC(=O)C2CC=CCC12 (stereo not given)
CCC(C)(CCC(C)C)C(=O)O (stereo not given)
CCC(C)=NO
O=C1NC(=O)[C@@H]2CC=CC[C@H]12
COC(=O)c1ccccc1
CC1=C(CC=O)C(C)(C)CCC1

AC50, active:
CN(C)CCCN1c2ccccc2CCc2ccc(Cl)cc21 10.4 µM
Oc1ccc(Oc2ccccc2)cc1 38.4 µM
